This passage reports phenotypically active results from the supplement of paper PMC7411054.

Structures can show the parent of a compound that is named as a salt.

The subject of the experiment is HepG2-GM130-SQSTM1. In words: phenotypically active (imaging signature differs from DMSO and reproducible) at any of 0.3-9 uM (binary (1 = active, 0 = inactive)); higher = active. Particulars: treatment time: 24 h. In short, it runs like this: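 Each of fifteen gene-edited A549, HepG2 and WPMY1 reporter lines, marked with BFP for segmentation and GFP and RFP/FusionRed, was treated in four wells at 0.3, 1, 3 or 9 µM for 24 h prior to live imaging. Normalisation of per-well live-cell features used solvent control wells. Deviation needed ≥3 of 4 wells beyond the 95th percentile of control Euclidean distances, and reproducibility needed a median replicate Pearson correlation above the 95th percentile of non-replicates. Both were required for phenotypic activity.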
As to `N[C@@H]1C[C@H]1c1ccccc1` [Tranylcypromine hydrochloride], the phenotypically active was 0 (inactive).
The result for `C/C=C1\CN2CC[C@]34c5cc(OC)ccc5N5C(=O)C(O)OC[C@@H]([C@H]53)[C@H]1C[C@H]24` (some centres undefined) [10-Methoxy-o-demethyltsilanine] reads 0 (inactive).
Turning to `Fc1ccccc1C1=NCC(=S)N(CC(F)(F)F)c2ccc(Cl)cc21` [quazepam], the phenotypically active is 0 (inactive).
On to `COc1c2c(cc3c1OCO3)CC[N+](C)=C2` [Cotarnine chloride], for which the phenotypically active was 0 (inactive).
The result for `N[C@H]1C[C@@H]1c1ccccc1` [tranylcypromine] reads 0 (inactive); that for `O=c1ccc2ccc3occc3c2o1` [Angelicin], 0 (inactive).
Then `C[C@]12COC(=O)C[C@@H]1CC[C@@H]1[C@@H]2CC[C@@]2(C)[C@H]1CC[C@]2(C)O` [oxandrolone], with 0 (inactive); and `CC(C)C[C@H](CN)CC(=O)O` [pregabalin], with 0 (inactive).
Then `NC(=S)N/N=C/c1coc2ccccc2c1=O`, with 0 (inactive); and `O[C@H]1[C@H](O)[C@@H](O)CN2CC[C@H](O)[C@H]12` [Castanospermine], with 0 (inactive); and `Cc1ccc(-c2nc3ccc(C)cn3c2CC(=O)N(C)C)cc1` [zolpidem], with 0 (inactive).
With `CN1C(CC(O)c2ccccc2)CCCC1CC(O)c1ccccc1` (centres undefined) [Lobelanidine hydrochloride], the phenotypically active was 0 (inactive).
The result for `CNC(=O)Oc1ccc2c(c1)[C@]1(C)CCN(C)O[C@@H]1N2C` [Geneserine] reads 0 (inactive).
On to `COc1ccc(C(=O)OC2C[C@H]3CC[C@H](C2)N3C)cc1OC` (some centres undefined) [Convolamine hydrochloride], for which the phenotypically active is 0 (inactive).
